# Assay results from PubChem BioAssay (NCATS).
# “And” between values parts separate entries of the source, which are not always exact repeats. Equal entries are not always repeated. Results filed as inconclusive are left out. Unmarked numbers belong to inactive results. The source made the active and inactive calls. Calls come from the whole dose curve; as a rule, active = well fitted activation curve with a large enough effect; inconclusive = small, poorly fitted or top-dose-only effect; inactive = no such curve, though single readings can be large or run the other way. Non-standard residues stand in square brackets, D forms with d. Residues, ends and D or L forms follow the SMILES beside them. pGlu = O=C1CC[C@@H](C(=O)O)N1
# Biological target: Cellular tumor antigen p53 (Homo sapiens) (UniProt P04637)
# Sequence (P04637 whole entry, looked up): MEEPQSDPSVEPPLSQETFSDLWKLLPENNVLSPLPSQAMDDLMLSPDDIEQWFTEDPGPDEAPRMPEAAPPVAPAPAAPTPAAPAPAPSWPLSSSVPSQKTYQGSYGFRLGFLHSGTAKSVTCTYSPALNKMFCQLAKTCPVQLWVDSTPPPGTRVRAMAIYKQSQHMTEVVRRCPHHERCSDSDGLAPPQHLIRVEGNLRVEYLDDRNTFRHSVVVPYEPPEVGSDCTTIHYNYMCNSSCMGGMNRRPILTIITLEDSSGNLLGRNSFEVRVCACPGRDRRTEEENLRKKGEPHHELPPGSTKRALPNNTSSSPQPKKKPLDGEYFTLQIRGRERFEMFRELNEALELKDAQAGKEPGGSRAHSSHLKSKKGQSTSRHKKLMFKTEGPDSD
# Test: Primary qHTS for small molecule compounds that upregulate eGFP-tagged delta133p53alpha (in N-terminal) cells. (AID 2060322); note: nearly all actives have a fitted effect of over 75% in size;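 for activation: cells pre-induced with doxycycline then dosed without doxycycline; series mostly up to about 56 µM; 0% = DMSO vehicle and 100% = reference activator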
# Conditions: NCI-H358 eGFP-delta133p53alpha fluorescence, 24 h; activation: stronger effect = higher value
# Method in brief: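 NCI-H358 cells pre-induced 24 h with 10 ng/ml doxycycline for eGFP-delta133p53alpha, plated dox-free and exposed 24 h at 37C to titrated compounds. Fixed, Hoechst-stained; gated GFP peak intensity by laser scanning cytometry, normalized to DMSO (0%) and 57.5 uM 5-azacytidine (100%).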
# Potency is the fitted concentration of half-maximal effect.
Structure (SMILES),activation,Potency
O=C(O)CCNC(=O)c1ccccc1,-12.6%,–
C=C1C(=O)O[C@H]2[C@@H]1CCC(C)=CCC[C@@]1(C)O[C@@H]21,–,19.3 µM (active)
CC=CC[C@@H](C)C(=O)[C@H]1C(=O)N[C@@H](C(C)C)C(=O)N(C)CC(=O)N(C)[C@@H](CC(C)C)C(=O)N[C@@H](C(C)C)C(=O)N(C)[C@@H](CC(C)C)C(=O)N[C@@H](C)C(=O)N[C@H](C)C(=O)N(C)[C@@H](CC(C)C)C(=O)N(C)[C@@H](CC(C)C)C(=O)N(C)[C@@H](C(C)C)C(=O)N1C,34.2%,–
CC(=O)O[C@]1(C(C)=O)CC[C@H]2[C@@H]3C=C(Cl)C4=CC(=O)CC[C@]4(C)[C@H]3CC[C@@]21C,-6.69%,–
CC[C@H]1OC(=O)[C@H](C)[C@@H](O[C@H]2C[C@@](C)(OC)[C@@H](O)[C@H](C)O2)[C@H](C)[C@@H](O[C@@H]2O[C@@H](C)C[C@H](N(C)C)[C@@H]2O)[C@](C)(O)C[C@@H](C)C(=O)[C@H](C)[C@@H](O)[C@]1(C)O,29.3%,–
CC(C)=CCC[C@@](C)(O)[C@H]1CC=C(C)CC1,18.6%,–
Cc1c(-c2ccccc2)oc2c(C(=O)OCCN3CCCCC3)cccc2c1=O,-16.7%,–
COc1ccc(NS(=O)(=O)c2ccc(N)cc2)nn1,6.69%,–
COc1ccnc2[nH]cc(C(=O)C(=O)N3CCN(C(=O)c4ccccc4)C[C@@H]3C)c12,3.59%,–
Cc1nc(-c2ccc(Cl)cc2)oc1COC(C)(C)C(=O)O,1.67%,–
[O-][n+]1ccccc1SSc1cccc[n+]1[O-],–,0.379 µM (active)
CCNC(=O)[C@@H]1CCCN1C(=O)[C@H](CCCN=C(N)N)NC(=O)[C@H](CC(C)C)NC(=O)CNC(=O)[C@H](Cc1ccc(O)cc1)NC(=O)[C@H](CO)NC(=O)[C@H](Cc1c[nH]c2ccccc12)NC(=O)[C@H](Cc1cnc[nH]1)NC(=O)[C@@H]1CCC(=O)N1 ([pGlu]HWSYGLRP-NHEt),5.86%,–
FC1(F)C(F)(F)C(F)(F)C2(F)C(F)(F)C(F)(F)C(F)(F)C(F)(F)C2(F)C1(F)F (stereo not given),-7.34%,–
N=C1N=C(N)c2cc3ccccc3cc21,–,35.5 µM (active)
O=c1[nH]c2ccccc2c(=O)n1CCCl,6.21%,–
CNC(=O)CN(CCN(CCN(CC(=O)[O-])CC(=O)NC)CC(=O)[O-])CC(=O)[O-].O.[Gd+3],0.837%,–
O=C(O)c1ccc(-c2cc3cccnc3c(-c3ccc4nonc4c3)n2)cc1,3.89%,–
NC(=O)N1c2ccccc2CC(=O)c2ccccc21,19.2% and 34.6%,–
O=C(O)CCC(=O)OC[C@@H](NC(=O)C(Cl)Cl)[C@H](O)c1ccc([N+](=O)[O-])cc1,15.1%,–
CO/N=C(/C(=O)N[C@@H]1C(=O)N2C(C(=O)OCOC(=O)C(C)(C)C)=C(C)CS[C@H]12)c1csc(N)n1,-20.9%,–

Structure (SMILES),activation,Potency
CCn1cc(C(=O)O)c(=O)c2cc(F)c(N3CCNCC3)nc21,-2.51% and 26.4%,–
NC1CCN(c2nc3c(cc2F)c(=O)c(C(=O)O)cn3-c2ccc(F)cc2F)C1 (stereo not given),11.9%,–
CN[C@@H]1[C@H](O)[C@H](NC)[C@H]2O[C@@]3(O)C(=O)C[C@@H](C)O[C@H]3O[C@@H]2[C@H]1O,27.7%,–
OC[C@]1(O)OC[C@@H](O)[C@H](O)[C@@H]1O,-16.7%,–
CC(=O)Nc1ccc(OCC(O)CNC(C)C)cc1 (stereo not given),-14.2%,–
C[C@]12C=CC(=O)N[C@@H]1CC[C@H]1[C@H]3CC[C@@H](C(=O)Nc4cc(C(F)(F)F)ccc4C(F)(F)F)[C@@]3(C)CC[C@@H]12,9.28%,–
O=C1NC(=O)C(=Cc2cccc(C(F)(F)F)c2)S1,2.49%,–
C=CS(=O)(=O)N1CCCN(c2cc(NCCC(=O)O)nc(-c3ccccn3)n2)CC1,-4.47%,–
Cc1ccc([C@@H]2O[C@H](CO)[C@@H](O)[C@H](O)[C@@H]2O)cc1Cc1ccc(-c2ccc(F)cc2)s1,-12.3%,–
CCCCCCCCCCC[C@@H](C[C@@H]1OC(=O)[C@H]1CCCCCC)OC(=O)[C@H](CC(C)C)NC=O,2.82%,–
Cl/C(=C\n1cncn1)c1ccc(Cl)cc1Cl,-2.82%,–
CO[C@H]1C=CC=C(C)C(=O)NC2=CC(=O)C(NCCN(C)C)=C(C[C@@H](C)C[C@H](OC)[C@@H](O)[C@@H](C)C=C(C)[C@@H]1OC(N)=O)C2=O,14.6%,–
COc1cc(C(=O)NCCCCCC(=O)O)cc(OC)c1OC,-9.6%,–
CCOC(=O)c1cc(=O)c2c(OCC(COc3cccc4oc(C(=O)OCC)cc(=O)c34)OC(=O)[C@@H](N)CCCCN)cccc2o1,–,27.6 µM (active)
CC(=O)OCC[N+](C)(C)C,15.3%,–
CCn1cc(-c2cccc(C(F)(F)F)c2)c2sc(C(N)=NC3CCS(=O)(=O)CC3)cc2c1=O,12.3%,–
C/C(=C(\CCOP(=O)(O)O)SC(=O)c1ccccc1)N(C=O)Cc1cnc(C)nc1N,-11.7%,–
N#C/C(=C1\SCC(c2ccccc2Cl)S1)n1ccnc1 (stereo not given),5.08%,–
CC(C)(C)NC(=O)[C@H]1CN(Cc2cccnc2)CCN1C[C@@H](O)C[C@@H](Cc1ccccc1)C(=O)N[C@H]1c2ccccc2C[C@H]1O,18.3%,–
O=C1CCc2ccccc2O1,-6.7%,–
